Compound activity (PubChem)
Most compounds without a hit are left out; they make up all but 12% or so of the library.
NS1 function inh: qHTS Assay for Inhibitors of Influenza NS1 Protein Function. actives 0.4% (n = 270,000). AID 2326, 2010. Potency, µM (highest dose often 46.1 µM), inactives show at the highest dose activity, positive = more growth; calls by dose curve; further: actives are rising curves; nearly all actives have a fitted effect of over 50% in size
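In this qHTS, NS1 from influenza A is expressed in budding yeast, where it slows growth. Cells are switched from glucose to 2% galactose medium (pH 6.0, -URA), treated with compound, and growth recovery is read at OD600.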
Pf growth 48h: Primary qHTS for delayed death inhibitors of the malarial parasite plastid, 48 hour incubation; P. falciparum luciferase growth in erythrocytes, 48 h; AID 504832, 2011; actives 5.9% (n = 310,000); Potency, µM (top dose mostly 28.7 µM), for inactives: at the highest dose activity change, negative = inhibition, hits mostly inhibitors; further: on the % scale 0 is the no-effect control and ±100 the full control effect
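Compounds are pin-transferred into medium, infected erythrocytes (2% hematocrit, 0.1% parasitemia final) are added, and plates sit one parasite generation at 37 C in 5% CO2. Detection reagent is then added and luminescence measured.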
AMA1 RON2 block: qHTS for Inhibitors of AMA1-RON; Towards Development of Antimalarial Drug Lead: Primary Screen; Plasmodium falciparum AMA1 (3D7) - RON2 peptide interaction; AlphaScreen AMA1-biotinylated RON2 peptide binding; Potency, µM (series often up to 58.2 µM), without a hit: top-dose activity change, negative = inhibition, actives largely listed as inhibitors; actives 0.2% (n = 360,000); AID 720542, 2013;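 further: 0% = vehicle wells and -100% = peptide control; nearly all actives have a fitted effect of over 45% in size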
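AMA1 (3D7) with his tag at 25 nM final met compounds first, then biotinylated RON2 peptide at 25 nM; detection used donor plus acceptor beads, 10 µg/mL apiece, read by AlphaScreen after 30 min at room temperature.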
HCV inhibitor: qHTS Assay for Inhibitors of Hepatitis C Virus (HCV) | AID 651820, 2012 | actives 3.4% (n = 340,000) | Potency, µM (doses to about 41.8 µM), without a hit: at the top dose activity change, negative = inhibition, actives largely listed as inhibitors | Huh7.5.1 HCVcc-Cre infection, luciferase reporter, 44 h; further: on the % scale 0 is the no-effect control and ±100 the full control effect
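Antiviral activity was scored by luciferase reporter output from cells infected with HCVcc-Cre (~0.5 moi) in presence of compound, 44 h infection period, cells seeded 1,000/well 4 h prior.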
SARS PLpro yeast: qHTS of Yeast-based Assay for SARS-CoV PLP. S. cerevisiae expressing SARS-CoV PLpro, growth rescue. Potency, µM (highest dose often 32.9 µM), for inactives: at the top dose activity, positive = growth rescue, hits mostly activators. actives 0.19% (n = 330,000); calls by dose curve; further: 0% is about no effect; nearly all actives have a fitted effect of over 55% in size
Pf growth 96h: Primary qHTS for delayed death inhibitors of the malarial parasite plastid, 96 hour incubation | P. falciparum luciferase reporter growth, 96 h | Potency, µM (top dose mostly 28.7 µM), without a hit: at the top dose activity change, negative = inhibition, most hits filed as inhibitors | actives 6.9% (n = 320,000) | AID 504834, 2011; further: on the % scale 0 is the no-effect control and ±100 the full control effect
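Readout is luminescence from an integrated firefly luciferase in P. falciparum. Red cells, 2% hematocrit and 0.05% parasitemia final, were cultured with compound through two parasite generations (96 hours) at 37 C, 5% CO2.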
Numbers without * were called inactive; [ ] = another dose, or the depositor's remark. Unless noted, the call rests on the fitted dose curve; in most records, active means well fitted curve in the direction sought with a large enough effect; inconclusive means small, poorly fitted or top-dose-only effect, or another doubt; inactive means no such curve, though single readings can be large; an effect the other way counts as inactive or inconclusive. Potency means the concentration at half of the fitted maximal effect.

How did CN(C(=O)c1ccco1)c1nc(-c2ccc(F)cc2)cs1 do in these assays?
NS1 function inh: -27%; Pf growth 48h: 159%; AMA1 RON2 block: -1%; HCV inhibitor: -22%; SARS PLpro yeast: 3%; Pf growth 96h: inconclusive

How did O=c1[nH][nH]c2c(N=Cc3ccccc3O)ccc(F)c12 do in these assays?
NS1 function inh: 6%; Pf growth 48h: inconclusive; AMA1 RON2 block: 11µM*; HCV inhibitor: 2%; SARS PLpro yeast: -1%; Pf growth 96h: -19%

What do the screens show for `Cc1cccc(C)c1NC(=O)C1C(c2ccc3c(c2)OCO3)=Nc2ccccc2N1C(=O)c1ccccn1` (stereo not given)?
AMA1 RON2 block: 70%

What do the screens show for `O=C(CSc1ccccc1)Nc1nc2ccccc2[nH]1`?
NS1 function inh: 8%; Pf growth 48h: 123%; AMA1 RON2 block: 30%; HCV inhibitor: -23%; SARS PLpro yeast: -6%; Pf growth 96h: 125%

How did CCOC(=O)c1c(NC(=O)CSc2nnc(-c3c[nH]c4ccccc34)n2CCOC)sc2c1CCCC2 do in these assays?
NS1 function inh: inconclusive; Pf growth 48h: 7.4µM*; AMA1 RON2 block: -18%; HCV inhibitor: 11µM*; SARS PLpro yeast: 0%; Pf growth 96h: 9.3µM*

What do the screens show for `O=C(Cn1nc(CNc2ccc(Br)cc2)[n+]2c1CCCCC2)c1ccc([N+](=O)[O-])cc1`?
NS1 function inh: 5%; Pf growth 48h: 2.1µM*; AMA1 RON2 block: -1%; HCV inhibitor: -6%; SARS PLpro yeast: -2%; Pf growth 96h: inconclusive

Results for CN1CCN(C(=O)c2ccc3c(Cl)c4c(nc3c2)CCCC4)CC1 ?
NS1 function inh: 2%; Pf growth 48h: -30%; AMA1 RON2 block: -5%; HCV inhibitor: 4%; SARS PLpro yeast: 1%; Pf growth 96h: 13µM*

How did Cc1noc(C)c1COC(=O)C1CCN(S(=O)(=O)c2ccc(F)cc2)CC1 do in these assays?
Pf growth 48h: inconclusive; AMA1 RON2 block: -1%[11.6 µM]; HCV inhibitor: -7%; SARS PLpro yeast: 1%; Pf growth 96h: inconclusive

How did COc1ccc(Cl)cc1NC(=O)c1ocnc1C do in these assays?
NS1 function inh: -11%; Pf growth 48h: -2%; AMA1 RON2 block: 4%; HCV inhibitor: inconclusive; SARS PLpro yeast: -7%; Pf growth 96h: 1µM*

How did Cc1ccc(-n2c(C)cc(/C=N/NC(=O)c3ccncc3)c2C)c(C)c1 do in these assays?
NS1 function inh: 10%; Pf growth 48h: 2.3µM*; AMA1 RON2 block: 1%; HCV inhibitor: inconclusive; SARS PLpro yeast: -8%; Pf growth 96h: 1.7µM*

What do the screens show for `COc1ccc(N2CCN(C(=O)CSc3nc4nc(C)cc(C)n4n3)CC2)cc1`?
Pf growth 48h: inconclusive; AMA1 RON2 block: 1%[11.6 µM]; HCV inhibitor: 1%; SARS PLpro yeast: -1%; Pf growth 96h: 13µM*

What do the screens show for `CCOCCCNC(=O)c1cc2c(s1)-c1ccccc1SC2`?
NS1 function inh: -28%; Pf growth 48h: 2.6µM*; AMA1 RON2 block: -5%; HCV inhibitor: -7%; SARS PLpro yeast: -5%; Pf growth 96h: 5.2µM*

Results for Cc1c(CCO)c(=O)[nH]n1S(=O)(=O)c1ccccc1 ?
NS1 function inh: 0%; Pf growth 48h: 3.3µM*; AMA1 RON2 block: 5%; HCV inhibitor: 17%; SARS PLpro yeast: 3%; Pf growth 96h: -6%

What do the screens show for `Cc1cc(C)nc(N2CCCC(C(=O)NNC(=O)c3ccncc3)C2)n1` (stereo not given)?
NS1 function inh: -4%; Pf growth 48h: -2%; AMA1 RON2 block: 95%; HCV inhibitor: 20%; SARS PLpro yeast: 2%; Pf growth 96h: 119%

How did CCN(CC)S(=O)(=O)c1ccc(C(=O)Nc2nnc(CSC)o2)cc1 do in these assays?
Pf growth 48h: inconclusive; AMA1 RON2 block: 18%; HCV inhibitor: 15%; SARS PLpro yeast: 1%; Pf growth 96h: inconclusive

What do the screens show for `CC(=O)Nc1cccc(NC(=O)CSc2nnc3ccc(-c4ccncc4)nn23)c1`?
Pf growth 48h: 34%; AMA1 RON2 block: -1%; HCV inhibitor: 6%; SARS PLpro yeast: -8%; Pf growth 96h: -15%

How did Oc1ccc(-c2nc(-c3ccc(F)cc3)c(-c3ccncc3)[nH]2)cc1 do in these assays?
NS1 function inh: 0%; Pf growth 48h: inconclusive; AMA1 RON2 block: -1%; HCV inhibitor: inconclusive; Pf growth 96h: 13µM*

How did CCN1/C(=C/C=C/C=C/C=C/c2sc3ccccc3[n+]2CC)Sc2ccccc21 do in these assays?
NS1 function inh: 20%; Pf growth 48h: inconclusive; AMA1 RON2 block: inconclusive; HCV inhibitor: inconclusive; SARS PLpro yeast: -4%; Pf growth 96h: 15%

How did COC(=O)c1cc(C)[nH]c2c(C)cc3nc4ccccc4c3c12 do in these assays?
NS1 function inh: -51%; Pf growth 48h: inconclusive; AMA1 RON2 block: 50%; HCV inhibitor: 10µM*; SARS PLpro yeast: -4%; Pf growth 96h: inconclusive

What do the screens show for `Cc1cc(NC(=O)C(C)SCC(=O)Nc2cc(C(F)(F)F)ccc2N2CCCCC2)no1` (stereo not given)?
Pf growth 48h: inconclusive; AMA1 RON2 block: -7%; HCV inhibitor: inconclusive; SARS PLpro yeast: -9%; Pf growth 96h: 12µM*

How did COc1ccc(CN2CC(=O)N(c3cc(Cl)ccc3C)C2=S)cc1OC do in these assays?
NS1 function inh: 0%; Pf growth 48h: 7.4µM*; AMA1 RON2 block: -13%; HCV inhibitor: inconclusive; SARS PLpro yeast: -3%; Pf growth 96h: 0%

How did CC(Cc1cccs1)NC(=O)Nc1ccc(Cl)cc1 (stereo not given) do in these assays?
NS1 function inh: -84%; Pf growth 48h: 96%; AMA1 RON2 block: 13%; HCV inhibitor: -7%; SARS PLpro yeast: -15%

Results for CCC(=O)NC(=S)Nc1ccc(-c2nc3ccc(C)cc3s2)cc1 ?
NS1 function inh: 5%; Pf growth 48h: 123%; AMA1 RON2 block: 3%[2.32 µM]; HCV inhibitor: -6%; SARS PLpro yeast: 7%; Pf growth 96h: 12µM*
